Compounds with a hit are over-represented: about 19% of the library has one in this group of screens.
IL1B secr inh = qHTS for Inhibitors of Inflammasome Signaling: IL-1-beta AlphaLISA Primary Screen; THP-1 LPS/ATP IL-1B secretion, AlphaLISA, 16 h; stronger effect = lower value; activity change, % at 57.5 µM; hit rate 4.7% among 360,000; in the data active = activity change below about -50%; inconclusive = mostly about -30% to -49%
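Secreted IL-1B measured by AlphaLISA bead assay after 16 h compound exposure of THP-1 cells; compounds (final up to 57.5 uM) added 1 h before LPS (250 ng/mL) and ATP (1.25 mM) stimulation; lower signal means less secretion.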
TDP1 inh = qHTS Assay for Inhibitors of Tyrosyl-DNA Phosphodiesterase (TDP1). Tyrosyl-DNA phosphodiesterase 1 (Homo sapiens), Q9NUW8. recombinant TDP1, AlphaScreen DNA substrate cleavage. Potency, µM (top dose mostly 130 µM), hits mostly inhibitors. hit rate 0.28% among 350,000; note: nearly all actives have a fitted effect of over 40% in size
Target sequence (Q9NUW8 whole entry, looked up): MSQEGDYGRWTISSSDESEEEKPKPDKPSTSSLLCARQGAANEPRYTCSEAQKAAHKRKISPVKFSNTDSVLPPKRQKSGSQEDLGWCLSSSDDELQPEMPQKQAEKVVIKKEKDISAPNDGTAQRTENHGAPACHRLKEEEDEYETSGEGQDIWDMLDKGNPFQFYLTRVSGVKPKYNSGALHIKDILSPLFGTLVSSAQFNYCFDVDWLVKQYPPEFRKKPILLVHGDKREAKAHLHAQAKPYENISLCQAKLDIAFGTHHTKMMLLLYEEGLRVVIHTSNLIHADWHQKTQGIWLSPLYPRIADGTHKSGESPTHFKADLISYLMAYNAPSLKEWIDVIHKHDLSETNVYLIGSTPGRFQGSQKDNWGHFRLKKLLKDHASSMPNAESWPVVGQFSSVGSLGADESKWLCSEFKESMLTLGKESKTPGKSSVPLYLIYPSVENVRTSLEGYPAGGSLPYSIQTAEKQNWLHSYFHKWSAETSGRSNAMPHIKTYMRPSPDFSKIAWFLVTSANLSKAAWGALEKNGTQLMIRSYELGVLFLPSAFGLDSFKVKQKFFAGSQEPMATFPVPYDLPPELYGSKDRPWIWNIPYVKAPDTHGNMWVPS
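E. coli-derived human Tdp1, 1 nM final. Cpd preinc 15 min RT; substrate 15 nM final, 5 min RT; AS bead mix 10 ug/ml final, 10 min RT. Signal loss = tyrosine-FITC cleavage. No-enzyme wells = max signal.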
DT40 TDP1 no CPT = qHTS for Inhibitors of human tyrosyl-DNA phosphodiesterase 1 (TDP1): qHTS in cells in absence of CPT; hit rate 15% among 420,000; DT40 Tdp1-/- hTDP1 cells, no CPT, ATP luminescence, 48 h; Potency, µM (doses to about 46.2 µM), usual class: inhibitors; note: nearly all actives have a fitted effect of over 55% in size
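Luminescent ATP content (CellTiter-Glo) served as the growth readout. Knockout chicken DT40 cells expressing human TDP1 were exposed to compounds without camptothecin for a minimum 48 hr at 37 °C.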
TGFb SMAD3 inh = qHTS for Inhibitors of TGF-b; HepG2 CAGA-GFP TGF-b/SMAD3 reporter, GFP fluorescence, 18 h; TGF-beta stimulated, 500 pg/mL final; Potency, µM (doses to about 46.1 µM), hits mostly inhibitors; hit rate 1.2% among 410,000; note: nearly all actives have a fitted effect of over 65% in size
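First, reporter cells (HEPG2 CAGA-GFP) rested 2 h at 37 degrees C. Next, compounds were pinned in and TGF-beta added to 500 pg/mL final. After 18 h, GFP was imaged per cell and summed per well.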
HepG2 tox = qHTS for Inhibitors of TGF-b: Cytotox Counterscreen. HepG2 CAGA-GFP viability, ATP luminescence, 18 h. Potency, µM (highest dose often 46.1 µM), hits mostly cytotoxic. hit rate 0.76% among 410,000. AID 588856, 2011
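HepG2 CAGA-GFP cells (1000/well, DMEM with 1% FBS) received compound, then TGF-beta at 500 pg/mL final, and were incubated 18 hours at 37 degrees C. Viability was read by CellTiter-Glo luminescence. Media-only wells were set as complete cell-killing and DMSO as no toxicity.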
DT40 TDP1 CPT = qHTS for Inhibitors of human tyrosyl-DNA phosphodiesterase 1 (TDP1): qHTS in cells in presence of CPT | chicken DT40 Tdp1-/-;hTDP1 cells + 20 nM CPT, ATP luminescence, 48 h | Potency, µM (doses to about 46.2 µM), actives largely listed as inhibitors | hit rate 12% among 420,000 | AID 686979, 2013; note: nearly all actives have a fitted effect of over 55% in size
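Chicken DT40 Tdp1-/- cells complemented with human TDP1, 400 cells/well, exposed to compounds plus 20 nM camptothecin for at least 48 h at 37 C; viability read as ATP content by CellTiter-Glo luminescence.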
Each line names hits and unclear results; the compound was inactive in the other large screens. Unless noted, calls come from the whole dose curve; as a rule, active = well fitted curve in the direction sought with a large enough effect; inconclusive = small, poorly fitted or top-dose-only effect, or another doubt; inactive = no such curve, though single readings can be large; an effect the other way counts as inactive or inconclusive.

Cc1cc(C)cc(NC(=O)N2CCC(NC(=O)c3ccccc3C)CC2)c1	none
COC(=O)c1c(NC(NC(=O)C(C)C)C(Cl)(Cl)Cl)sc2c1CCC2 (centres undefined)	DT40 TDP1 no CPT 13µM, TGFb SMAD3 inh inconclusive, DT40 TDP1 CPT 16.4µM
CS(=O)(=O)Nc1cccc(C2=NN(C(=O)CCCC(=O)O)C(c3cccs3)C2)c1 (centres undefined)	none (no result: TDP1 inh)
O=C(c1ccc2c(c1)N(Cc1ccccc1)C(=O)c1ccccc1S2)N1CCCC1	DT40 TDP1 no CPT 9.2µM, TGFb SMAD3 inh inconclusive, DT40 TDP1 CPT 16.4µM
O=C(COC(=O)c1ccc(F)c(S(=O)(=O)N2CCOCC2)c1)NCc1ccc(Cl)cc1	none
Cc1ccc(S(=O)(=O)N2CCC(c3nc(-c4cccs4)nc4ccccc34)CC2)cc1	DT40 TDP1 no CPT inconclusive, DT40 TDP1 CPT inconclusive (no result: IL1B secr inh, TDP1 inh)
Cc1cc(Br)ccc1SCC(=O)OC/C(O)=C(\C#N)c1nc2ccccc2[nH]1	DT40 TDP1 no CPT 21µM, DT40 TDP1 CPT inconclusive (no result: TDP1 inh)
COc1ccc(-c2nc3ccccc3n2Cc2ccc(C)cc2)cc1	DT40 TDP1 no CPT inconclusive, TGFb SMAD3 inh inconclusive, DT40 TDP1 CPT 16µM
CC(NC=O)c1nc2ccccc2n1CCc1ccccc1 (centres undefined)	DT40 TDP1 no CPT inconclusive, DT40 TDP1 CPT inconclusive (no result: TDP1 inh)
COc1cc(OC)c(NC(=O)Nc2sc3nc4n(c(=O)c3c2C)CCC(C)CC4)cc1Cl (centres undefined)	DT40 TDP1 no CPT 5.8µM, DT40 TDP1 CPT 5.17µM (no result: IL1B secr inh)
N#CC1=C2SCC(O)(c3ccccc3)N2C(=O)CC1c1cccs1 (centres undefined)	IL1B secr inh inconclusive, DT40 TDP1 no CPT 1.03µM, DT40 TDP1 CPT 1.16µM
CCN1C(=O)/C(=C\c2nc3ccccc3c(=O)n2-c2ccccc2)c2ccccc21	IL1B secr inh inconclusive, DT40 TDP1 no CPT 8.2µM, DT40 TDP1 CPT 13µM
CC(=O)c1cccc(NC(=O)c2ccc(CN3CCc4ccccc4C3)cc2)c1	TGFb SMAD3 inh inconclusive
Cc1c(NC(=O)c2ccc(CN3CCc4ccccc4C3)cc2)c(=O)n(-c2ccccc2)n1C	TGFb SMAD3 inh inconclusive
NS(=O)(=O)c1ccc(CNC(=O)c2ccc(NS(=O)(=O)c3cccs3)cc2)cc1	none
COc1ccccc1/C=C/c1nc(C#N)c(N(C)C)o1	DT40 TDP1 no CPT 16.4µM, DT40 TDP1 CPT inconclusive
Cc1cc(C)cc(NC(=O)C2CCCN(c3nc(C)cc(C)n3)C2)c1 (centres undefined)	none
CC(C)(C)c1ccc(C(=O)Nc2ccc(NC(=O)c3ccc(Cl)c(Cl)c3)cc2)cc1	DT40 TDP1 no CPT 15µM, DT40 TDP1 CPT 12µM (no result: IL1B secr inh)
COc1cccc(CNC(=O)c2ccc(-n3c(C)cc4c3CCC(C)C4)cc2)c1 (centres undefined)	DT40 TDP1 no CPT inconclusive, DT40 TDP1 CPT inconclusive (no result: IL1B secr inh)
COc1ccc2c(c1)C(=O)[C@H](OC(=O)NCCc1ccc(OC)c(OC)c1)[C@@H](c1ccc(OC)c(Br)c1)O2	none (no result: IL1B secr inh, DT40 TDP1 no CPT, TGFb SMAD3 inh, HepG2 tox, DT40 TDP1 CPT)
O=C(NCCNC(=O)c1cnccn1)c1ccc(Cl)c(Cl)c1	none (no result: TDP1 inh)
CC(C)[C@@H](C(=O)N[C@@H](Cc1ccccc1)C(=O)O)N1C(=O)N2CCc3c([nH]c4ccccc34)[C@@]2(C)C1=O	none (no result: TDP1 inh)
CCOc1cc(CNC(=O)NC2COc3ccc(OC)cc3C2)cc(OCC)c1OCC (centres undefined)	DT40 TDP1 no CPT inconclusive, DT40 TDP1 CPT inconclusive (no result: IL1B secr inh)
CC(Oc1ccc(Cl)cc1)C(=O)NNC(=S)NC(=O)c1ccco1 (centres undefined)	DT40 TDP1 no CPT 16µM, DT40 TDP1 CPT inconclusive
CN(C)CCCN(C(=O)c1ccc(S(=O)(=O)N2CCCCCC2)cc1)c1nc2cc3c(cc2s1)OCO3	DT40 TDP1 no CPT inconclusive, TGFb SMAD3 inh inconclusive, DT40 TDP1 CPT inconclusive (no result: TDP1 inh)
CC(=O)c1ccc(OCc2cc(C(=O)N(C)CC3COc4ccccc4O3)no2)cc1 (centres undefined)	DT40 TDP1 no CPT 13µM, DT40 TDP1 CPT 10µM (no result: TDP1 inh)
C=CC[C@H](CC(=O)NCCO)C(=O)NC[C@@H](OC(=O)[C@@H](CC=C)CC(=O)OC(C)(C)C)c1ccccc1	DT40 TDP1 no CPT inconclusive, DT40 TDP1 CPT inconclusive
CCCCC[C@@H](C)N1C[C@H](COCc2ccccc2)Oc2cc(N3CCC[C@@H]3CO)ccc2S1(=O)=O	DT40 TDP1 no CPT 18µM, DT40 TDP1 CPT inconclusive (no result: TDP1 inh, TGFb SMAD3 inh, HepG2 tox)
CCOC(=O)C1=C(CC)OC(N)=C(C#N)C1c1cccs1 (centres undefined)	none

Screens as filed in PubChem.
